The list is not random: actives were taken first. Their share in the collection is about 1.2%.
RXFP1 antag = blocks the human relaxin receptor RXFP1 | Q9HBX9 | AID 1259400 | activity change, negative = inhibition, % at 57.5 µM | HEK293-RXFP1, relaxin-stimulated cAMP HTRF, 30 min; stronger effect = lower value | 350,000 tested, 0.59% active;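 active = activity change of -60% or lower, but not beyond a set lower limit; inconclusive = change between -60% and -40%, or beyond the set limit; inactive = change above -40%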; note: % is set by controls: 0 for no effect and ±100 for the full control effect
Target sequence (Q9HBX9 whole entry, looked up): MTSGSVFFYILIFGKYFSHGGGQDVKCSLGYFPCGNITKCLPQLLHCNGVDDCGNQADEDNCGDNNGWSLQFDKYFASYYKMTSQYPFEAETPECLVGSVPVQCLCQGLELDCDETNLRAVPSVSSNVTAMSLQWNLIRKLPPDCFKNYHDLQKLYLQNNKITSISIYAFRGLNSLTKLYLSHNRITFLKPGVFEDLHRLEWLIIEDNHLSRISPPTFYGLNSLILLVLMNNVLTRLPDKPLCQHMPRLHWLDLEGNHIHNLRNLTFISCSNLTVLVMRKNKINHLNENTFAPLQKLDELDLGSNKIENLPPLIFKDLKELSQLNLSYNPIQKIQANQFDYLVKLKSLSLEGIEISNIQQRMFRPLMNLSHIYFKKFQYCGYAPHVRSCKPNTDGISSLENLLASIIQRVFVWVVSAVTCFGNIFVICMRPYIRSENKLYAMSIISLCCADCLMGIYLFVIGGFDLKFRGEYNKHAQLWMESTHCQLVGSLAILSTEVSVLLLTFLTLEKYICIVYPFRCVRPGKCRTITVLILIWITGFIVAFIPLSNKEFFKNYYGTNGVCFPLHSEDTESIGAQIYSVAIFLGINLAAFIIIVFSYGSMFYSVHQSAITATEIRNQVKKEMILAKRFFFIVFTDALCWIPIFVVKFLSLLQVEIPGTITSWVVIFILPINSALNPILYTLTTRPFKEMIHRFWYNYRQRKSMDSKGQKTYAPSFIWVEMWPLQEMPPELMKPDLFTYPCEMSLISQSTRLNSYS
RXFP1 ag = agonists of human relaxin receptor RXFP1 | Q9HBX9 | HEK293T-RXFP1 cAMP TR-FRET, 30 min; response scale: percent of porcine relaxin response, buffer zero | Potency, µM (series often up to 57.5 µM), for the others: at the highest dose activation, usual class: activators | 370,000 tested, 0.3% active; active = well fitted activation curve with a large enough effect; inconclusive = small, poorly fitted or top-dose-only effect; note: potency is the fitted concentration of half-maximal effect; % is set by controls: 0 for no effect and ±100 for the full control effect; nearly all actives have a fitted effect of over 60% in size
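cAMP rise read by TR-FRET after 30 min, 37C compound exposure (up to 58 uM) in RXFP1-transfected HEK293 cells with Ro 20174 present. EC50 from Hill-equation fits, with 29 nM porcine relaxin as 100% and buffer as basal.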
gsp antagonist = antagonists of gsp mutant (McCune-Albright syndrome). 340,000 tested, 0.4% active. Potency, µM (titrated, usually from 76.9 µM), for inactives: top-dose activity change, negative = inhibition, hits mostly inhibitors. gsp-mutant cells, cAMP HTRF, 30 min. AID 624288; calls by dose curve; cell line not stated here;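 note: intracellular cAMP measured with PDE inhibitor Ro 20-1724 present during compound exposure; potency is the fitted concentration of half-maximal effect; % is set by controls: 0 for no effect and ±100 for the full control effect; nearly all actives have a fitted effect of over 65% in size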
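Cells, 2000/well, grown 16–24 h in DMEM 10% FBS with 0.5 mg/ml G418, then compounds plus […] (300 uM addition stock), 30 min at 37C. cAMP read by HTRF (cAMP-d2 and anti-cAMP antibody-K in lysis buffer) after 30 min RT.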
Akt phos inh = inhibitors of Akt phosphorylation; Neuro2A IGF-stimulated pAkt S473 HTRF, 20 min; stronger effect = lower value; activity change, % for hits at 50 µM; 360,000 tested, 0.32% active; in the data active = activity change below about -80%; inconclusive = mostly about -51% to -80%; note: % is set by controls: 0 for no effect and ±100 for the full control effect
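Neuro2A cells in DMEM with 0.5% FBS, overnight at 37 deg C, given compound at single 50 µM final, then IGF (6 nM final) for 20 min at 37 deg C. Lysed; phospho-Akt Ser473 by HTRF after 24 h, 665/615 ratio.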
gsp ag = agonists of gsp mutant (McCune-Albright syndrome). Potency, µM (series often up to 76.9 µM), inactives show at the top dose activation (cAMP increase), hits mostly activators. gsp mutant cells, cAMP HTRF, 30 min. AID 624287. 340,000 tested, 0.13% active; active = well fitted activation curve with a large enough effect; inconclusive = small, poorly fitted or top-dose-only effect, or another doubt; inactive = no such curve, though single readings can be large or run the other way; cell line not stated here;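 note: phosphodiesterase inhibitor Ro 20-1724 added with compounds to block cAMP breakdown; potency is the fitted concentration of half-maximal effect; nearly all actives have a fitted effect of over 60% in size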
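Cells in DMEM/10% FBS with G418 were pretreated with compounds in DMSO plus […] (300 uM stock) for 30 min at 37C. cAMP was measured by HTRF (cAMP-d2 plus anti-cAMP antibody-K) after 30 min at room temperature.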
* = called active by the depositor; [ ] = dose if it differs, or a comment.

What do the screens show for `Cc1ccccc1NC(=O)CSc1nnc(-c2ccco2)c(-c2ccco2)n1`?
RXFP1 antag: -30; RXFP1 ag: -3%; gsp antagonist: 3%; Akt phos inh: inactive; gsp ag: -2%

Results for CCC(=O)Nc1ccc(C(=O)CN2C(=O)NC3(CCCCCC3)C2=O)cc1 ?
RXFP1 antag: 0; RXFP1 ag: 2%; gsp antagonist: 6%; Akt phos inh: inactive; gsp ag: 10%

What do the screens show for `CCC(=O)N1CCN(c2ccc(Cl)cc2NC(=O)Cc2ccc(Cl)cc2)CC1`?
RXFP1 antag: -7; RXFP1 ag: 2%; gsp antagonist: -11%; Akt phos inh: -85%*; gsp ag: -60%

What do the screens show for `O=C(NCCOC(=O)c1ccc([N+](=O)[O-])cc1)c1cccnc1`?
RXFP1 antag: 23; RXFP1 ag: inconclusive; gsp antagonist: 2%; Akt phos inh: inactive; gsp ag: 18µM*

What do the screens show for `CC(C)NC(=O)COC(=O)c1ccc(S(=O)(=O)N2CCCC2)cc1`?
RXFP1 antag: -98*; RXFP1 ag: 2%; gsp antagonist: -3%; Akt phos inh: inactive; gsp ag: 7%

What do the screens show for `C=CCn1c(-c2cccc(Cl)c2)n[nH]c1=S`?
RXFP1 antag: -7; RXFP1 ag: 17%; gsp antagonist: 8%; Akt phos inh: -109%*; gsp ag: inconclusive

Results for O=[N+]([O-])c1ccc(O)c(Nc2ncnc3ccccc23)c1 ?
RXFP1 antag: 0; RXFP1 ag: 4%; gsp antagonist: -6%; Akt phos inh: inactive; gsp ag: inconclusive

What do the screens show for `CCN(CC)S(=O)(=O)c1ccc(OC)c(NC(=O)CSCc2c(C)noc2C)c1`?
RXFP1 antag: 14; gsp antagonist: 4%; Akt phos inh: inactive; gsp ag: 18µM*

How did N#C/C(=C\c1cccnc1)C(=O)Nc1cccc2ccccc12 do in these assays?
RXFP1 antag: -67*; RXFP1 ag: -1%; gsp antagonist: 10%; Akt phos inh: inactive; gsp ag: inconclusive

Results for COCCn1ccc2c(OCC(=O)Nc3cc(OC)ccc3OC)cccc2c1=O ?
RXFP1 antag: -5; RXFP1 ag: 0%; gsp antagonist: inconclusive; Akt phos inh: inactive; gsp ag: 18%

How did CC[C@H](C)NC(=O)CCCCCn1c(=S)[nH]c2c([nH]c3ccc(OC)cc32)c1=O do in these assays?
RXFP1 antag: -80*; RXFP1 ag: 5%; gsp antagonist: 2%; Akt phos inh: inactive; gsp ag: 30%

How did CC(=O)c1ccc(-c2ccc(C(=O)N3CCN(c4ccc(F)cc4)CC3)o2)cc1 do in these assays?
RXFP1 antag: -5; RXFP1 ag: 2%; gsp antagonist: 28µM*; Akt phos inh: inactive; gsp ag: 0%

How did O=[N+]([O-])c1ccc(N=Nc2ccc(O)c3ccccc23)cc1 do in these assays?
RXFP1 antag: inconclusive; gsp antagonist: 25µM*; Akt phos inh: inactive; gsp ag: 16%

Results for CCn1c(CN2CCCCC2)nc2cc(NC(=O)COc3cc(C)ccc3C(C)C)ccc21 ?
RXFP1 antag: -4; RXFP1 ag: 0%

How did CCCCn1c(-c2nonc2N)nc2ccccc21 do in these assays?
RXFP1 antag: -6; RXFP1 ag: -5%; gsp antagonist: inconclusive; Akt phos inh: inactive; gsp ag: 2%

How did O=C(NNC(=S)NC(=O)c1ccccc1Cl)c1cccc([N+](=O)[O-])c1 do in these assays?
RXFP1 antag: 9; RXFP1 ag: 2%; gsp antagonist: -4%; Akt phos inh: inactive; gsp ag: 8%[15.4 µM]

Results for O=c1c2c(-c3ccc([N+](=O)[O-])cc3)csc2nc2n1CCC2 ?
RXFP1 antag: 11; RXFP1 ag: inconclusive; gsp antagonist: 10%; Akt phos inh: inactive; gsp ag: 22µM*

What do the screens show for `COc1ccccc1NC(=O)CSc1nc2ccccc2c(=O)n1C`?
RXFP1 antag: -22; RXFP1 ag: -1%; gsp antagonist: 35µM*; Akt phos inh: inactive; gsp ag: -24%

Results for COC(=O)C1=C(C)NC(C)=C(C(=O)OCCN(C)Cc2ccccc2)C1c1cccc([N+](=O)[O-])c1 (stereo unspecified) ?
RXFP1 antag: -76*; RXFP1 ag: -1%; gsp antagonist: 25%; Akt phos inh: inactive

What do the screens show for `Clc1ccc2[nH]c3c(N4CCC5(CC4)OCCO5)ncnc3c2c1`?
RXFP1 antag: -11; RXFP1 ag: 4%; gsp antagonist: 35µM*; Akt phos inh: inactive; gsp ag: 9%

Results for CCN(Cc1ccccc1)S(=O)(=O)c1ccc2c(c1)CC(C)N2C(=O)C1CCC1 (stereo unspecified) ?
RXFP1 antag: -6; RXFP1 ag: 5%

Results for COc1ccc(-c2c(C#N)c(SCC(=O)Nc3ccc(C)c(C)c3)nc(C)c2C(=O)Nc2ccccc2)cc1OC ?
RXFP1 ag: 3%

What do the screens show for `CCCC[C@]12Cc3cc(C#N)ccc3C(O1)c1c(cc(C)n(Cc3ccccc3)c1=O)O2`?
RXFP1 ag: 3.2µM*

How did O=c1[nH]c2ccccc2n1CCCN1CCCCC1 do in these assays?
RXFP1 antag: -31; RXFP1 ag: 0%; gsp antagonist: 19%; Akt phos inh: inactive; gsp ag: -2%[15.4 µM]

Results for CC(=O)c1sc(C(C)(C)C)cc1NC(=O)CCC(=O)O ?
RXFP1 antag: 23; RXFP1 ag: inconclusive; gsp antagonist: 14%; Akt phos inh: inactive; gsp ag: 8.9µM*

How did COc1ccc(C(=O)N2c3nc(-c4ccco4)nn3C3(CCCCC3)[C@@H]3CCCC[C@@H]32)cc1OC do in these assays?
RXFP1 antag: -26; RXFP1 ag: 0%

What do the screens show for `CCOc1ccc(-c2cc(CCCC(=O)NCCc3cc(OC)c(OC)c(OC)c3)no2)cc1`?
RXFP1 ag: -2%

What do the screens show for `CCn1c(NCc2ccc3c(c2)OCO3)nc2ccccc21`?
RXFP1 antag: 8; RXFP1 ag: 1%; gsp antagonist: 10%; Akt phos inh: -106%*; gsp ag: -4%

What do the screens show for `CCCOc1ccc(NC(=O)CC2C(=O)N(CC)C(=S)N2CCCN2CCN(Cc3ccccc3)CC2)cc1` (stereo unspecified)?
RXFP1 antag: -65*; RXFP1 ag: 2%; gsp antagonist: 8%; Akt phos inh: inactive; gsp ag: 1%

Results for O=C(COc1ccccc1)NNc1c2ccccc2nc2ccccc12 ?
RXFP1 antag: -25; RXFP1 ag: 0%; gsp antagonist: 40µM*; Akt phos inh: inactive; gsp ag: -51%

Results for Cc1coc2c(C)c3oc(=O)c(CCC(=O)N4CCCCC4)c(C)c3cc12 ?
RXFP1 antag: 6; RXFP1 ag: 1%

How did C=C1CC(Cn2cc(Br)c(=O)[nH]c2=O)(c2ccc(-c3ccccc3)cc2)OC1=O (stereo unspecified) do in these assays?
RXFP1 antag: -90*; gsp antagonist: 7%; Akt phos inh: inactive; gsp ag: 13%
